IMPase Li cell: IMPase inhibition in cells with lithium potentiation; CHO-M1 cells, IP1 TR-FRET (IP-One), carbachol + lithium; 210,000 compounds, 0.35% hits; Potency, µM (titrated, usually from 59.4 µM), most hits filed as inhibitors; AID 1457; active = well fitted curve in the direction sought with a large enough effect; inconclusive = small, poorly fitted or top-dose-only effect, or another doubt; inactive = no such curve, though single readings can be large; an effect the other way counts as inactive or inconclusive;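 also: IP1 builds up when IMPase is blocked and the TR-FRET signal falls; nearly all actives have a fitted effect of over 50% in size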
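Lithium-sensitised IP1 accumulation assay; M1-expressing CHO cells treated 30 min at 37C with compound. Competitive antibody detection by time-resolved FRET followed a 10 min room-temperature lysis step.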
IMPase inh: membrane-permeable compound that blocks inositol monophosphatase; inhibition (IP1 accumulation), % at 46.1 µM; 120,000 tested, under 10 active; P97697; AID 901; CHO-M1 cells, IP1 accumulation, HTRF TR-FRET ratio; active = well fitted curve in the direction sought with a large enough effect in the signal ratio, not every such curve was filed as active; inconclusive = small, poorly fitted or top-dose-only effect, or a change in a side signal; inactive = no such curve, though single readings can be large or run the other way; the % refers to the signal ratio;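 also: cells stimulated with carbachol in lithium chloride buffer; higher means more IMPase inhibition seen as more IP1 and lower FRET ratio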
Target sequence (P97697 whole entry, looked up): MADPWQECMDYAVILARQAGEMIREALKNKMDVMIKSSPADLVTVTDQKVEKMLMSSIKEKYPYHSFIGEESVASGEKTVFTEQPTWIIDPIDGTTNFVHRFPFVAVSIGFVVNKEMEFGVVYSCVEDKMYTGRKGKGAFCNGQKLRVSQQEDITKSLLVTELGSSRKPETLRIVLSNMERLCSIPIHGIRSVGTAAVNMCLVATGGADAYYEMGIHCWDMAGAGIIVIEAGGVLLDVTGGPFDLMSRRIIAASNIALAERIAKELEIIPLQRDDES
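Elevated IP1 in lysates lowers TR-FRET signal (665/620 ratio and 620 channel reported). Cells were CHO-M1, given carbachol (50 uM as added) plus 50mM LiCl, pH 7.4, 30 min, 37C; compounds titrated up to 46 uM; AC50 by Hill equation.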
ALDH1A1 block: inhibitors of human aldehyde dehydrogenase 1A1; Purified ALDH1A1, NADH fluorescence, propionaldehyde substrate; AID 1030; 220,000 compounds, 7.3% hits; P00352; Potency, µM (titrated, usually from 75.3 µM), most hits filed as inhibitors
ALOX12 inhib: inhibitors of human 12-lipoxygenase (ALOX12). 150,000 compounds, 0.12% hits. P18054. purified 12-hLO, xylenol orange hydroperoxide absorbance. Potency, µM (titrated, usually from 57.1 µM), usual class: inhibitors; active = well fitted curve in the direction sought with a large enough effect; inconclusive = small, poorly fitted or top-dose-only effect, or another doubt; inactive = no such curve, though single readings can be large; an effect the other way counts as inactive or inconclusive; also: nearly all actives have a fitted effect of over 55% in size
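Lipoxygenase turnover measured by absorbance at 573 and 405 nm after Fe-XO development. Human 12hLO 150 nM, arachidonate 40 uM, pH 7.0 Hepes buffer with detergent; 15 min compound preincubation, 30 min reaction.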
HPGD inh: HPGD (human) dehydrogenase inhibition; P15428; purified HPGD, NADH fluorescence kinetic, PGE2 substrate; Potency, µM, usual class: inhibitors; 150,000 compounds, 4.3% hits; AID 894
Target sequence (P15428 whole entry, looked up): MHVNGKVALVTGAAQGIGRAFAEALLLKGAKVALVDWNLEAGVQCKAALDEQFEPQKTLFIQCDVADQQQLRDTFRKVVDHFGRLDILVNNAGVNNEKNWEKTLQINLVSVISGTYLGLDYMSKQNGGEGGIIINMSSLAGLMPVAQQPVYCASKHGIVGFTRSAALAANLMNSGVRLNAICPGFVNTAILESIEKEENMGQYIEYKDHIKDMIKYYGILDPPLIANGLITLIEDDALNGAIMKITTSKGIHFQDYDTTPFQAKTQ
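NADH formation kinetics: reaction with 30 uM PGE2 and 1 mM NAD+ (final), 20 nM enzyme, Tris-HCl pH 8 with Tween 20, after 15 min compound preincubation at room temperature. Fluorescence change, last versus first of five reads.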
PNC assembly inh: blocks assembly of the perinucleolar compartment; PC3M PTB-GFP, PNC prevalence imaging, 16 h; active compounds read low; activity change (PNC), negative = inhibition, % at 10 µM; 140,000 compounds, 3.1% hits; AID 2417;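 active = readout at or below -70, meaning at least 70% loss of cells showing the perinucleolar compartment, a nuclear body marking cancer cells; inconclusive = readout between -30 and a set limit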
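Read-out is percentage of cells bearing a perinucleolar compartment, from automated 20x imaging of fixed, Hoechst-stained PC3M PTB-GFP cells. Cells were seeded 4 h, then exposed 16 h to compound (23 nl of library stock) in duplicate plates.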
A number is an active result; [ ] = remark or other dose. This is a sample that favours compounds with a hit; in the whole collection about 11% have one here. Unless noted, calls follow the shape of the dose curve; as a rule, active = well fitted inhibition curve with a large enough effect (not every such curve was filed as active); inconclusive = small, poorly fitted or top-dose-only effect, or another doubt; inactive = no such curve, though single readings can be large or run the other way.

How did CCn1nc(C(=O)Nc2ccc(S(=O)(=O)Nc3nccs3)cc2)c2ccccc2c1=O do in these assays?
IMPase Li cell: inactive; IMPase inh: inactive; ALDH1A1 block: 28µM; ALOX12 inhib: inactive; HPGD inh: inactive; PNC assembly inh: inactive

How did Cc1ccc2nc(N3C(=O)C(O)=C(C(=O)c4ccc(C)o4)C3c3cccc(O)c3)sc2c1 (configuration not stated) do in these assays?
IMPase Li cell: 8.91µM; ALDH1A1 block: inactive

How did Nc1nc2ccccc2n1/N=C/c1ccc([N+](=O)[O-])s1 do in these assays?
IMPase Li cell: inactive; ALDH1A1 block: inactive; ALOX12 inhib: inactive; HPGD inh: inactive; PNC assembly inh: -83

How did O=[N+]([O-])c1ccc(N2CCN(C(=S)Nc3ccccc3)CC2)cc1 do in these assays?
IMPase Li cell: inactive; ALDH1A1 block: 1.4µM

What do the screens show for `Cc1ccc(CNC(=O)CN2C(=O)C3(OCCCO3)c3ccccc32)cc1`?
IMPase Li cell: inactive; IMPase inh: inactive; ALDH1A1 block: inconclusive; ALOX12 inhib: inactive; HPGD inh: inactive; PNC assembly inh: inactive

How did CCOc1ccc(N(CC(=O)Nc2ccc(OC)cc2)S(=O)(=O)c2c(C)noc2C)cc1 do in these assays?
IMPase Li cell: inactive; IMPase inh: inactive; ALDH1A1 block: inactive; ALOX12 inhib: inactive; HPGD inh: inactive; PNC assembly inh: inactive

What do the screens show for `C[C@@H](C(=O)O)[C@@H]1C[C@@]1(C)[C@@H](NC(=O)OCc1ccccc1)c1ccccc1`?
IMPase Li cell: inactive; ALDH1A1 block: inactive; ALOX12 inhib: inactive; HPGD inh: inactive; PNC assembly inh: inactive

Results for CCOc1cc(C)c(C(C)C)cc1S(=O)(=O)N1CCN(C)CC1 ?
IMPase Li cell: inactive; IMPase inh: inactive; ALDH1A1 block: 5.01µM; ALOX12 inhib: inactive; HPGD inh: inactive; PNC assembly inh: inactive

What do the screens show for `COC(=O)c1ccc(NC(=O)CCOc2ccccc2)cc1`?
IMPase Li cell: inactive; IMPase inh: inactive; ALDH1A1 block: inactive

Results for CCN(C(=O)COC(=O)c1ccccc1SCC(=O)NC1CCCCCCC1)C1CCS(=O)(=O)C1 (configuration not stated) ?
IMPase Li cell: inactive; ALDH1A1 block: inconclusive; ALOX12 inhib: inactive; HPGD inh: inconclusive; PNC assembly inh: -112

How did Cc1nc2nc(Cc3ccccc3)nn2c(C)c1Cl do in these assays?
IMPase Li cell: inactive; IMPase inh: inactive; ALDH1A1 block: 14µM; ALOX12 inhib: inactive; HPGD inh: inactive; PNC assembly inh: inactive

How did CCCn1c(C)nc2c(N3CCC(N(C)C)C3)nc(C)nc21 (configuration not stated) do in these assays?
IMPase Li cell: inactive; ALDH1A1 block: inactive; ALOX12 inhib: inactive; HPGD inh: inactive

Results for O=c1c(-c2cccs2)nc2cncnc2n1-c1ccccc1 ?
IMPase Li cell: inactive; ALDH1A1 block: inconclusive

Results for CCN1C(=O)C(O)(C2COC(C)(C)CC2=O)c2ccccc21 (configuration not stated) ?
IMPase Li cell: inactive; IMPase inh: inactive; ALDH1A1 block: inconclusive; ALOX12 inhib: inactive; HPGD inh: inactive; PNC assembly inh: inactive

Results for CC(=O)OC1C[C@]2(C)[C@@H](CC(O)C3[C@]4(C)CCC(O)C(C)[C@@H]4CC[C@]32C)/C1=C(/CCC=C(C)C)C(=O)O (some centres not stated) ?
IMPase Li cell: inactive; ALDH1A1 block: inactive; ALOX12 inhib: inactive; HPGD inh: inactive

Results for CCCCN1C(=O)Nc2ccccc2S1=O (configuration not stated) ?
IMPase Li cell: inactive; ALDH1A1 block: inactive; ALOX12 inhib: inactive; HPGD inh: 15.8µM; PNC assembly inh: -87.4

What do the screens show for `O=C(CSc1nc(Nc2ccccc2)nc(N2CCOCC2)n1)N1CCc2ccccc21`?
IMPase Li cell: inactive; IMPase inh: inconclusive; ALDH1A1 block: inactive; ALOX12 inhib: inactive; HPGD inh: inactive; PNC assembly inh: -117

Results for COc1cc(/C=C2\SC(=S)N(Nc3ccccc3)C2=O)cc(OC)c1OC ?
IMPase Li cell: inactive; IMPase inh: inactive; ALDH1A1 block: 7.1µM; ALOX12 inhib: inactive; HPGD inh: inactive; PNC assembly inh: inactive

How did COC(=O)c1c(NC(=O)/C=C/c2ccc(OC)c(OC)c2)sc2c1CCC2 do in these assays?
IMPase inh: inactive

Results for CN(C)c1ccc(NC(=O)CN2CCN(S(=O)(=O)c3cc(Cl)ccc3Cl)CC2)cc1 ?
IMPase Li cell: inactive; IMPase inh: inactive; ALDH1A1 block: inconclusive; ALOX12 inhib: inactive; HPGD inh: inactive; PNC assembly inh: inactive

How did Cc1nnc(Sc2cc(C(=O)NCCCN(C)Cc3ccccc3)c3ccccc3n2)s1 do in these assays?
IMPase Li cell: inactive; IMPase inh: inactive; ALDH1A1 block: inactive; ALOX12 inhib: inactive; HPGD inh: inactive; PNC assembly inh: inactive

How did Cc1ccc(NC(=O)CSC2=C(C#N)C(c3ccc4c(c3)OCO4)C3=C(CCCC3=O)N2)c(C)c1 (configuration not stated) do in these assays?
IMPase Li cell: inactive; IMPase inh: inconclusive; ALDH1A1 block: 14µM; ALOX12 inhib: inactive; HPGD inh: inconclusive; PNC assembly inh: inactive

What do the screens show for `Cc1ccc2nc(SC(C)C(=O)Nc3cccc([N+](=O)[O-])c3)[nH]c2c1` (configuration not stated)?
IMPase Li cell: inactive; ALDH1A1 block: inactive; ALOX12 inhib: inactive; HPGD inh: inconclusive; PNC assembly inh: -83.6

What do the screens show for `CC(=O)N1CCCc2cc(S(=O)(=O)NC(C(=O)NC3CCCCC3)C(C)C)ccc21` (configuration not stated)?
IMPase Li cell: inactive; ALDH1A1 block: 7.1µM; ALOX12 inhib: inactive; HPGD inh: inactive; PNC assembly inh: inactive

What do the screens show for `CCCC1=NN(c2ccc([N+](=O)[O-])cc2)C(=O)/C1=C\N(C)C`?
IMPase Li cell: inactive; ALDH1A1 block: inconclusive; ALOX12 inhib: inactive; HPGD inh: inactive; PNC assembly inh: inactive

How did O=C(O)CCCC[C@@H]1CCSS1 do in these assays?
IMPase Li cell: inactive; ALDH1A1 block: inactive; HPGD inh: inactive

What do the screens show for `CC(C)NC(=S)N/N=C/c1sc(N2CCCCC2)nc1-c1cccs1`?
IMPase Li cell: inactive; ALDH1A1 block: inconclusive; ALOX12 inhib: inactive; HPGD inh: inactive; PNC assembly inh: inconclusive

What do the screens show for `COc1cccc(-c2ccc3ncnc(NCc4cccnc4)c3c2)c1`?
IMPase Li cell: inactive; ALDH1A1 block: inconclusive

How did COC(=O)c1ccc(C(NC(=O)c2ccco2)[C@]2(C)C[C@H]2C2CCCCC2)cc1 (some centres not stated) do in these assays?
IMPase Li cell: inactive; ALDH1A1 block: 3.5µM; ALOX12 inhib: inactive; HPGD inh: inactive

How did COc1ccc2[nH]c(=O)c(CN(Cc3cccs3)C(=S)Nc3cccc(C)c3)cc2c1 do in these assays?
IMPase Li cell: inactive; IMPase inh: inactive; ALDH1A1 block: inconclusive; ALOX12 inhib: inactive; HPGD inh: inconclusive; PNC assembly inh: -100.0

What do the screens show for `Cc1c(Cl)cccc1NC(=S)NC(=O)CCN1C(=O)c2ccccc2C1=O`?
IMPase Li cell: inactive; ALDH1A1 block: inconclusive; ALOX12 inhib: inactive; HPGD inh: inactive; PNC assembly inh: inactive

What do the screens show for `COc1ccc(NCc2nc3ccccc3n2CCOc2ccc(C)cc2)cc1`?
IMPase Li cell: inactive; ALDH1A1 block: inactive; ALOX12 inhib: inactive; HPGD inh: inactive; PNC assembly inh: -113

How did COc1cc([C@H]2Oc3cc([C@H]4Oc5cc(O)cc(O)c5C(=O)[C@@H]4O)ccc3O[C@@H]2CO)ccc1O do in these assays?
IMPase Li cell: inactive; ALDH1A1 block: 14µM; ALOX12 inhib: inactive; HPGD inh: inactive
